Hits are enriched below; roughly 28% of the tested compounds scored in any of these assays.
CYP2C19 inh – human CYP2C19 inhibition. CYP2C19 Supersomes, luciferin-H EGE luminescence, 30 min. P33261. inhibition, % at 5 µM. 96,000 compounds, 21% hits;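 active = CYP2C19 inhibition above a set limit at 5 µM in the primary screen, cut at about 50% in these data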;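 also: plate controls were negative control wells for no effect and 2.5 mM tranylcypromine positive control for full effect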
CYP2C19 act – cytochrome P450 2C19 (human) activation. P33261. AID 1025. recombinant CYP2C19, luciferin-H EGE luminescence; hits give high values; 0 = fully inhibited enzyme, 1 = untreated enzyme. activation factor at 5 µM. 96,000 tested, under 10 active;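 active = activation factor of at least 2 at 5 µM in the primary screen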;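 also: 0 = wells with 2.5 mM tranylcypromine and 1 = vehicle-only wells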
D1 allo mod – allosterically modulates the human D1 dopamine receptor. HEK293 D1, CRE-luciferase, dopamine EC30 potentiation; actives deviate in either direction. B-score at 10 µM. P21728. AID 641. 58,000 compounds, 5.9% hits;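 active = luminescence count or its row- and column-corrected plate score outside the 99.7% band of the plate's sample wells, on either side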
Target sequence (P21728 whole entry, looked up): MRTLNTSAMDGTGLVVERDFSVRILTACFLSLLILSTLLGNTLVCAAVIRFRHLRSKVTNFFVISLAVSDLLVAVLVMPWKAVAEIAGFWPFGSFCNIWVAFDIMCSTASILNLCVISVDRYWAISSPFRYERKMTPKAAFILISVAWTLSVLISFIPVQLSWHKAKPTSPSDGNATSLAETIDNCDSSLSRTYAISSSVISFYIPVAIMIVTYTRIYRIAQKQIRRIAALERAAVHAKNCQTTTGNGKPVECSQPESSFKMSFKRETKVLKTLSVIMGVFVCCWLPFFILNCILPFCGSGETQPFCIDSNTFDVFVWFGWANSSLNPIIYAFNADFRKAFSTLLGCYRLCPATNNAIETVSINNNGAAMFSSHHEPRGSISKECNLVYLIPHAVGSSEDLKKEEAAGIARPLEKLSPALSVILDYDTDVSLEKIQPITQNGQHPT
CYP2C9 act – activators of human CYP2C9; P11712; recombinant CYP2C9, luciferin-H conversion, luminescence; hits give high values; factor 1 = untreated enzyme, 0 = blocked; activation factor at 5 µM; 96,000 compounds, 1.4% hits;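 active = activation factor of 2 or more for CYP2C9 at a 5 µM dose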;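 also: 0 = sulfaphenazole-blocked wells and 1 = vehicle-only wells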
DAT uptake mod – modulates human dopamine transporter uptake under cocaine | 110,000 compounds, 1.3% hits | LLC-PK1 hDAT cells, [14C]-dopamine uptake with cocaine IC80; actives deviate in either direction | AID 449768 | Q01959 | B-score at 10 µM;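 active = Z score or B-score, a plate-position-corrected score, falls beyond the plate's 99.7% confidence bounds, in either direction; inactive = both scores lie inside the 99.7% bounds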;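 also: scored against the spread of the other compound wells on the same plate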
CYP2C9 inh – inhibitors of human CYP2C9; CYP2C9 Supersomes, luciferin-H conversion, luminescence; inhibition, % at 5 µM; AID 777; P11712; 96,000 compounds, 20% hits;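 active = blocking of liver enzyme CYP2C9 beyond about 50% at 5 µM, limit read from the data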
* = called active by the depositor; . = no result shown.

SMILES	CYP2C19 inh	CYP2C19 act	D1 allo mod	CYP2C9 act	DAT uptake mod	CYP2C9 inh
CC(C)C(NS(=O)(=O)c1ccc2c(c1)OCCO2)C(=O)NCCc1ccccn1 (stereo not given)	32	0.7	0.23	0.9	-0.22	8
CCOC(=O)c1cc(C(C)(C)C)oc1CNC(=O)c1c(C)oc2c1CCCC2	.	.	.	.	-0.8	.
CCOC(=O)c1c(CN2CCN(C)CC2)n(C)c2cc(Br)c(OC)cc12	50	0.5	.	0.4	1.2	56*
COC(=O)C1=NN(c2ccccc2)C2(S1)SC(C(C)=O)=C(C)N2c1ccccc1 (stereo not given)	24	0.8	.	0.4	-0.54	58*
Cc1oc2c(CN3CCCC3)c(O)ccc2c(=O)c1-c1ccc(Cl)cc1	4	1	.	0.9	.	7
N#C/C(C(=O)N1CCOCC1)=C1/SC=C(c2ccccc2)N1c1ccccc1	.	.	0.82	.	.	.
N#Cc1c2n(c3c(-c4ccccc4)ncnc13)CCC2	6	0.9	0.07	1.1	0.63	-9
CC(C)CNS(=O)(=O)c1ccc2c(c1)OCCO2	42	0.6	.	0.7	-1.4	31
CCCCNC(=O)C1CCCN1C(=O)NC1CCCCC1 (stereo not given)	.	.	.	.	-7.9*	.
Cc1ccccc1NC(=O)c1c(-c2ccccc2)noc1C	52*	0.5	-0.92	1	-1.5	-2
CCn1c(CSc2nc(C)cs2)nc2cc(S(=O)(=O)N(C)C)ccc21	-2	1	0.46	0.6	-0.72	43
Cc1ccc(NC2=Nc3ccccc3CC2)cc1	84*	0.2	.	0.6	-0.044	38
Cc1nc(NS(=O)(=O)c2ccccc2C)c2c3c(sc2n1)CCC3	2	1	.	0.7	-0.18	26
O=C(c1ccccc1)N1CCN(CC#CC2(O)CCCCC2)CC1	-10	1.1	0.0015	1.2	-0.13	-17
Cc1ccc(S(=O)(=O)NC(CC(=O)NCC2CCCO2)c2ccco2)cc1 (stereo not given)	0	1	-0.14	1.1	-1.6	-8
OCCCn1c(C(CO)Nc2nc(-c3ccc(Cl)cc3)cs2)nc2ccccc21 (stereo not given)	.	.	.	.	2.5*	.
COC(=O)c1ccc(-n2c(C)ccc2-c2ccccc2)cc1	86*	0.1	.	0.1	-1.3	86*
CCOC(=O)N1CCC(N2C(=O)c3ccc(C(=O)NCc4ccc(F)cc4)cc3C2=O)CC1	29	0.7	-0.099	0.4	0.52	58*
CCO[C@H]1OC(C(=O)N2CCOCC2)=C[C@@H](c2coc3ccccc3c2=O)[C@@H]1CCCO	.	.	.	.	-0.59	.
O=C(OCC(=O)N1CCN(C(=O)c2ccco2)CC1)c1cc(-c2ccc(Cl)c(Cl)c2Cl)nc2ccccc12	40	0.6	.	0.3	.	69*
C=CCn1c(SCC(N)=O)nnc1-c1cccc(Br)c1	21	0.8	-0.68	1	-0.025	3
O=C(Cn1cnc2c(nnn2-c2cccc(Cl)c2)c1=O)N1CCCC1	10	0.9	-0.48	1.7	0.21	-67
Cc1c(Cl)c(-c2n[nH]c(=S)n2-c2ccc(F)cc2)nn1C	-3	1	.	1.1	0.41	-9
CSC1=C(C#N)C2(CCCC2)C(C#N)=C(N)N1	77*	0.2	0.23	0.4	-0.36	63*
CCOC(=O)CNC(=O)CSc1nc2sc(C)c(C)c2c(=O)n1C	70*	0.3	0.59	0.5	0.69	50*
SMILES	CYP2C19 inh	CYP2C19 act	D1 allo mod	CYP2C9 act	DAT uptake mod	CYP2C9 inh
CCCn1nnnc1SCC(=O)Nc1ccc(F)cc1	96*	0	-0.56	0.8	-0.0015	19
CN1CCC(=NNC(=O)C(=O)NC(C)(C)C)CC1	31	0.7	.	0.4	-0.26	55*
CCC(CC)C(=O)Nc1c2c(nn1-c1ccc(OC)cc1)CS(=O)C2 (stereo not given)	23	0.8	1.5	0.7	-0.84	27
CC1=C(C(=O)N(C)C)C(c2cccs2)NC(=O)N1 (stereo not given)	.	.	.	.	0.43	.
CCn1c(SCC(=O)Nc2ccc(OC)c(OC)c2)nnc1-c1cccs1	5	0.9	-1	0.9	-0.0078	7
CCOC(=O)CCNC(=O)Nc1ccc2nc(C)n(Cc3ccccc3Cl)c(=O)c2c1	55*	0.4	1.1	0.1	0.13	94*
Cc1cccc2cc(CN(Cc3cccs3)Cc3nnnn3Cc3ccccc3)c(=O)[nH]c12	65*	0.4	0.23	0.6	1.2	42
O=C(O)CCC(=O)Nc1nc(-c2ccccc2)cs1	-4	1	0.38	1	-0.27	-4
CCn1c(SCC(=O)NCc2ccc3c(c2)OCO3)nnc1-c1cccs1	4	1	0.0053	0.2	-0.87	77*
O=C(CSc1nccn1-c1ccc(Cl)cc1)Nc1ccc2c(c1)OCO2	69*	0.3	-1.3	0.5	0.73	54*
CCOC(=O)C1CCN(C(c2cccc(OC)c2)c2sc3nc(C)nn3c2O)CC1 (stereo not given)	87*	0.1	0.27	0.8	1.6	19
COc1cccc(N2[C@@H](CC(=O)O)c3ccc(/C=C/C(=O)O)cc3S2(=O)=O)c1	.	.	.	.	-0.38	.
Cc1cc(C)n(CC(O)Cn2c(C)c(C)c3ccccc32)n1 (stereo not given)	32	0.7	.	0.3	0.041	71*
COc1ccc2nc(NC(=O)CN(c3ccc(C)cc3)S(=O)(=O)c3c(C)nn(C)c3C)sc2c1	48	0.5	.	0.3	0.78	68*
CCn1c(SCC(=O)NCc2ccc(F)cc2)nc2c(c1=O)SC(C)C2 (stereo not given)	6	0.9	0.8	0.4	-0.98	63*
CC(C)CC(COCc1cccc(C(F)(F)F)c1)N1CCN(C(=O)c2cccc(C(F)(F)F)c2)CCC1=O (stereo not given)	.	.	.	.	0.7	.
Cc1nc(=O)c(-c2ccccc2)c(C)n1-c1ccc(O)cc1	54*	0.5	.	1	0.61	-2
COc1cc(C2Nc3ccccc3C(=O)N2c2ccccc2OC)ccc1O (stereo not given)	41	0.6	0.029	0.2	-0.71	79*
O=C(NCCc1c[nH]c2ccccc12)c1cc2sccc2n1Cc1ccccc1	65*	0.4	.	0.2	0.76	82*
O=C(C/C=N/OCc1ccc(Cl)cc1Cl)c1ccc(Cl)cc1	28	0.7	.	1	-1.9	1
COc1ccccc1C1N(c2ccc(F)cc2)C(=O)C2CCCN21 (stereo not given)	-4	1	-0.71	1	-0.15	4
O=C1NC(c2ccccc2)=C(c2nc3ccccc3s2)C(c2ccc(O)cc2)N1 (stereo not given)	1	1	.	0.6	1.4	39
COC(=O)c1cc(C(=O)OC)cc(-n2c(C)cc(C(=O)CC#N)c2C)c1	34	0.7	.	0.3	0.22	69*
COc1ccc(S(=O)(=O)NCc2ccncc2)cc1OC	100*	0	.	0.7	0.0033	25
N#Cc1c(SCC(=O)Nc2nccs2)nc2c(c1-c1ccco1)CCCC2	46	0.5	0.51	0.3	0.43	70*
CN(C)S(=O)(=O)Oc1ccsc1C(=O)Nc1cccc(Cl)c1Cl	84*	0.2	.	0.3	1.7	72*
CCCOc1ccc(C2C(C(=O)c3ccc(C)o3)=C(O)C(=O)N2Cc2cccnc2)cc1 (stereo not given)	-10	1.1	-0.31	0.4	1.4	59*
CCCCOc1ccc(-c2nnn(CC(=O)NCCc3c[nH]c4ccccc34)n2)cc1	10	0.9	.	0.5	1.4	49
